Bioassay records as filed in PubChem.
DT40 TDP1 CPT = qHTS for Inhibitors of human tyrosyl-DNA phosphodiesterase 1 (TDP1): qHTS in cells in presence of CPT. 12% of 420,000 active. Potency, µM (top dose mostly 46.2 µM), for inactives: at the top dose activity change, negative = growth inhibition, hits mostly inhibitors. chicken DT40 Tdp1-/-;hTDP1 cells + 20 nM CPT, ATP luminescence, 48 h; further: nearly all actives have a fitted effect of over 55% in size
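Chicken DT40 Tdp1-/- cells complemented with human TDP1, 400 cells/well, exposed to compounds plus 20 nM camptothecin for at least 48 h at 37 C; viability read as ATP content by CellTiter-Glo luminescence.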
VDR inhibitor = Inhibitors of the vitamin D receptor (VDR): qHTS. Potency, µM, for the others: max response, negative = inhibition, hits mostly inhibitors. Vitamin D3 receptor (Homo sapiens), P11473. 0.93% of 400,000 active. VDR-SRC2-3 peptide fluorescence polarization, 2 h
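After 23 nl compound addition and a short centrifugation, plates sat for 2 hours at ambient temperature; polarization of fluorescence then indicated loss of VDR binding to peptide SRC2-3.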
TDP1 block = qHTS Assay for Inhibitors of Tyrosyl-DNA Phosphodiesterase (TDP1); Tyrosyl-DNA phosphodiesterase 1 (Homo sapiens), Q9NUW8; recombinant TDP1, AlphaScreen DNA substrate cleavage; Potency, µM (series often up to 130 µM), without a hit: at the top dose activity change, negative = inhibition, actives largely listed as inhibitors; 0.28% of 350,000 active; AID 485290, 2010; further: nearly all actives have a fitted effect of over 40% in size
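Compounds were preincubated with Tdp1 (1 nM final) for 15 min at room temperature before substrate (15 nM final) started a 5 min reaction; beads (10 ug/ml final) were then added for 10 min before AlphaScreen detection.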
PLK1 PBD block = qHTS for Inhibitors of PLK1-PDB (polo-like kinase 1 - polo-box domain): Primary Screen | Serine/threonine-protein kinase PLK1 (Homo sapiens), P53350 | Plk1 PBD binding of FITC phosphopeptide, fluorescence polarization | Potency, µM, for inactives: max response, negative = inhibition, actives largely listed as inhibitors | 2.8% of 360,000 active | AID 720504, 2013; further: series mostly up to about 57 µM; nearly all actives have a fitted effect of over 65% in size
Target sequence (P53350 whole entry, looked up, the tested form may be a part): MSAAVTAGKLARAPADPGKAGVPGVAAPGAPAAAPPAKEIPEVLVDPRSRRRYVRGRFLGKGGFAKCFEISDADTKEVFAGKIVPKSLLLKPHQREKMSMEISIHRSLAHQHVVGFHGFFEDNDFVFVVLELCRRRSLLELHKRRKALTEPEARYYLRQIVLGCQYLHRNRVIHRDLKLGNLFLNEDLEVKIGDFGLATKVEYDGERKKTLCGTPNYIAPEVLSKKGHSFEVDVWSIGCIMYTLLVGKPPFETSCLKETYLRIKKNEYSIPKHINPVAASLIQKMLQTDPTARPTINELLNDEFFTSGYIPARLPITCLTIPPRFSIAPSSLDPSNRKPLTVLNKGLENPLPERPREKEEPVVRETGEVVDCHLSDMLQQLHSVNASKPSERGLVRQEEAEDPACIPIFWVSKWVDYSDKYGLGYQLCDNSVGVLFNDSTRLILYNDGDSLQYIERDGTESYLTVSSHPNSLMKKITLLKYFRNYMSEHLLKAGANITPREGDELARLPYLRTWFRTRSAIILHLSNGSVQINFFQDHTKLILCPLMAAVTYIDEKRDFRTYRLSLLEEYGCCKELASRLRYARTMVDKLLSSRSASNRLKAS
GCN5L2 inh = qHTS Assay for Inhibitors of GCN5L2; GCN5L2 HAT assay, ThioGlo1 CoA-SH fluorescence; Potency, µM (highest dose often 58.9 µM), for inactives: at the highest dose activity change, negative = inhibition, usual class: inhibitors; 0.21% of 390,000 active; AID 504327, 2011
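Free CoA generated was detected with ThioGlo1 (50uM) fluorescence at Ex340nm/Em540nm, read immediately and after 20 min at room temperature. Enzyme, 20 nM in HEPES pH 7.5 buffer, saw compounds 15 min before adding 75uM H3(1-25) peptide and 70uM acetyl-CoA.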
DT40 TDP1 no CPT = qHTS for Inhibitors of human tyrosyl-DNA phosphodiesterase 1 (TDP1): qHTS in cells in absence of CPT | DT40 Tdp1-/- hTDP1 cells, no CPT, ATP luminescence, 48 h | Potency, µM (top dose mostly 46.2 µM), for inactives: at the highest dose activity change, negative = growth inhibition, actives largely listed as inhibitors | 15% of 420,000 active; further: nearly all actives have a fitted effect of over 55% in size
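Luminescent ATP content (CellTiter-Glo) served as the growth readout. Knockout chicken DT40 cells expressing human TDP1 were exposed to compounds without camptothecin for a minimum 48 hr at 37 °C.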
* = called active by the depositor; ? = inconclusive; . = no result given; [ ] = another dose, or the depositor's remark. Only some compounds are listed: those with a hit (about 18% of all), similar ones and a draw of the others. The call rests on the fitted dose curve; in most records, active means well fitted curve in the direction sought with a large enough effect; inconclusive means small, poorly fitted or top-dose-only effect, or another doubt; inactive means no such curve, though single readings can be large; an effect the other way counts as inactive or inconclusive. On the % scale 0 is the no-effect control and ±100 the full control effect; potency means the concentration at half of the fitted maximal effect.

SMILES | DT40 TDP1 CPT | VDR inhibitor | TDP1 block | PLK1 PBD block | GCN5L2 inh | DT40 TDP1 no CPT
COc1ccc(C)cc1NC(=O)c1cccn(Cc2ccccc2Cl)c1=O | -29.0% | 3.8% | -2.2% | . | 0.7% | -1.1%
CN1CCN(C(=O)COc2ccc(S(=O)(=O)Nc3ccc(F)cc3)cc2)CC1 | -10.3% | -3.4% | -1.1% | -4.4% | 2.0% | 16.7%
O=C(O)C1CN(CP(=O)(O)O)CCN1 (stereo not given) | . | 9.5% | 2.0% | . | -27.3% | .
CN(C)CC/C=C1\c2ccccc2Sc2ccc(Cl)cc21 | 23.7µM* | ? | 8.5% | -12.7% | -28.9% | 20.6µM*
CCOC(=O)N1CCN(/[N+]([O-])=N/Oc2ccc([N+](=O)[O-])cc2[N+](=O)[O-])CC1C (stereo not given) | . | 56.2µM* | 12.7% | . | . | .
COc1ccc(C(=O)Nc2ccc3c(c2)N(C)C(=O)c2ccccc2S3)cc1OC | 2.91µM* | 12.9% | 6.4% | . | -6.7% | 2.59µM*
c1cc2c3c(cccc3c1)CC2 | -4.9% | . | . | . | . | -23.8%
O=C(CN1CC(c2ccccc2)CC1=O)Nc1ccc(F)cc1 (stereo not given) | 2.91µM* | 6.5% | 0.0% | -14.1% | -3.4% | -14.9%
CC(=O)O[C@H]1C[C@H](O[C@H]2[C@@H](O)CC(O[C@H]3[C@@H](O)C[C@H](O[C@H]4CC[C@@]5(C)[C@H](CC[C@@H]6[C@@H]5CC[C@]5(C)[C@@H](C7=CC(=O)OC7)CC[C@]65O)C4)O[C@@H]3C)O[C@@H]2C)O[C@H](C)[C@H]1O[C@@H]1O[C@H](CO)[C@@H](O)[C@H](O)[C@H]1O (stereo not given in full) | . | 0.8% | . | . | 4.8% | .
O=C(NCc1cccnc1)c1ccc(-c2ccc(F)c(F)c2)c2ccoc12 | 5.8µM* | . | . | -12.9% | . | 4.61µM*
COc1ccc(C(c2nnnn2C2CCCC2)N2CCC3(CC2)C(=O)NCN3c2ccccc2)cc1 (stereo not given) | ? | . | . | -1.5% | . | ?
C/C(=N\N=C(N)N)c1ccccc1 | ? | 2.6% | 7.0% | 3.8% | -4.5% | 18.4µM*
CCCCn1c(=O)c(C(=O)NCc2ccco2)c(O)c2ccccc21 | ? | 6.2% | 2.7% | -6.9% | -1.8% | ?
CC(C)(Cl)Cl | . | . | 2.5% | . | . | .
O=C(CSc1ccccn1)Nc1cccc2ccccc12 | -3.3% | -12.7% | 0.0% | 21.2µM* | -12.7% | 2.4%
CC(C)(OOC1(c2ccccc2)NC(=O)c2ccccc21)c1ccccc1 (stereo not given) | ? | . | . | -3.3% | . | 18.4µM*
CCOC(=O)c1cc(-c2ccccc2)n(CCCC(=O)Nc2ccc(C)c(C)c2)c1C | 16.4µM* | 17.1% | 7.6% | . | -11.6% | 3.66µM*
CSCCC(c1nnnn1C1CCCCC1)N1CCC(n2c(=O)[nH]c3ccccc32)CC1 (stereo not given) | 18.4µM* | . | . | -4.3% | . | 9.2µM*
CCCC[C@@H](C)C[C@@H](C)C(=O)N(C)[C@@H](CC(C)C)C(=O)N[C@H](C(=O)N(C)[C@H](C(=O)N1C[C@@H](O)C[C@H]1C(=O)N1C(=O)C=C[C@@H]1C)C(C)C)C(C)OC(C)=O (stereo not given in full) | 0.0366µM* | -2.1% | 0.1% | -9.8% | -5.1% | 0.0065µM*
